The values that follow come from PubChem BioAssay AID651951 (The Scripps Research Institute Molecular Screening Center, 2012).

Screen size: about 2,400 compounds; about 1,100 (46%) were called active. So high a share suggests a set chosen from earlier hits. These entries were drawn from the full list. Values without a mark were called inactive.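 Rule for the calls: active = inhibition above the run cutoff, the mean inhibition of all test compounds plus 3 SD (cut at about 49% in these data); inactive = the rest.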

For this test, the target named is Trace amine-associated receptor 1 (Homo sapiens) (UniProt Q96RJ0). The test can be described thus: loss of beta-PEA response after agonist pre-exposure – cell-based, fluorescence, tachyphylaxis, counter-screen for TAAR1 agonist project, confirmation (AID 651951).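 Note: beta-PEA stimulus applied at its EC80; loss of beta-PEA calcium signal after compound pretreatment read as receptor desensitization; 0% = DMSO with beta-PEA at EC80 and 100% = DMSO alone without agonist.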 To be noted: CHO RD-HGA16 hTAAR1, Fluo-8 calcium, at 3 µM, stronger effect = higher value.
Sequence of Trace amine-associated receptor 1 (Homo sapiens) (Q96RJ0 whole entry, looked up): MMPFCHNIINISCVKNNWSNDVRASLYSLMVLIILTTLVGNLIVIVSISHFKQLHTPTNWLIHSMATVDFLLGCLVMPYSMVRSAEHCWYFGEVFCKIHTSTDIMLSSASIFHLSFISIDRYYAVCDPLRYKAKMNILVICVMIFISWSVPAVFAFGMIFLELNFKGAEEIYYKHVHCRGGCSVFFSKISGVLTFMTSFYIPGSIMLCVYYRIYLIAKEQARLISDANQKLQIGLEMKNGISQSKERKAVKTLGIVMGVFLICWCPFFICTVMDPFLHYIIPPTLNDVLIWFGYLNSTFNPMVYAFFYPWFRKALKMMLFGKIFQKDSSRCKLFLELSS
For the compound `COc1ccc(C(=O)NNC(=S)NC(=O)c2ccccc2)cc1`, the inhibition was 76.1% (active).
Turning to `OC(CNCCc1ccc(Cl)cc1Cl)COc1ccccc1` (centres undefined), the inhibition is 79.2% (active).
As for `COc1ccc(OC)c(NC(=S)N2CCc3ccccc3C2)c1`, the inhibition was 40.2%.
Take `O=C(Nc1cccc(NC(=O)c2ccc(Br)cc2)c1)c1ccccc1`: the inhibition was -9.63%.
Under `CCOc1ccc(Br)cc1CSC(=N)N` stands 67% (active).
The same measure for `CC(=O)Nc1ccccc1Sc1ccc2c3c(cccc13)C(=O)N(c1ccc(C)cc1)C2=O`: 5.11%; for `CCCC1CCC(=NNC(=S)NCCc2ccccc2)CC1` (centres undefined): 51.7% (active).
Under `Cc1ccccc1NC(=S)NC(=O)Cc1ccc(Cl)cc1` stands 81.5% (active).
Consider `O=C(CSc1nc(-c2ccco2)cc(C(F)(F)F)n1)NCc1cccs1`, for which the inhibition was -5.52%.
Under `CCCn1c(O)c(CN2CCCC(C)C2)c(C)c(C#N)c1=O` (centres undefined) stands 55.8% (active); under `Cc1cccc(NC(=O)C(C)N2C(=O)C3C4CC(C(Br)C4Br)C3C2=O)c1` (centres undefined), 52.5% (active).
Under `Nc1c(NCCc2ccccc2)c2ccccc2oc1=O` stands 53.6% (active); under `O=C(NCCc1ccccc1)C(=O)NCC1OCCN1S(=O)(=O)c1cccs1` (centres undefined), 36.3%.
As to `Cc1ccn2c(=O)c(C(=O)NCCC3=CCCCC3)c(O)nc2c1`, the inhibition is 65.7% (active).
Under `CN(C(=O)CN(CCO)CC(=O)N(C)C(C)(C)Cc1ccccc1)C(C)(C)Cc1ccccc1` stands 94.8% (active); under `CCCCOc1ccc(CSC(=N)N)cc1[N+](=O)[O-]`, 12.3%.
The same measure for `CN(C)c1ccc(/C=C2\NC(=S)N(Cc3ccccc3)C2=O)cc1`: 63.9% (active); for `CCC(c1nnnn1Cc1ccco1)N(CCc1ccccc1)Cc1cc2ccc(OC)cc2[nH]c1=O` (centres undefined): 13.2%.
For the compound `c1ccc(-c2csc(N3CCc4ccccc4C3)n2)cc1`, the inhibition was 15.3%.
As for `O=C(Cc1ccc(Cl)cc1)NC(=S)Nc1ccccc1O`, the inhibition is 106% (active).
Consider `CCCSc1nc2c(c(=O)n(C)c(=O)n2C)n1Cc1ccc(C)cc1`, for which the inhibition is 37.9%.
Under `CCc1ccc(-c2nn(-c3ccccc3)cc2CSC(=N)N)cc1` stands 25.1%; under `Nc1nonc1-n1nnc(C(=O)N/N=C/c2ccc(Cl)cc2)c1-c1ccc2c(c1)OCO2`, 37.8%.
In the case of `COc1cccc(-c2cnc(OC(C)(C)C)nc2OC(C)(C)C)c1`, the inhibition is 3.93%.
Under `O=c1cnnc(Nc2ccccc2)[nH]1` stands 60.1% (active).
Under `COc1ccc(C(N)c2csc(NC(=O)Nc3cccc(C(F)(F)F)c3)n2)cc1` (centres undefined) stands 44.9%; under `CCN(CC)c1ccc2oc(=O)c(C)nc2c1`, 25.7%.
In the case of `COCCCn1c(Cc2csc(Nc3cccc(Cl)c3)n2)nnc1SCC(=O)OC1CCCCC1`, the inhibition is -2.24%.
Under `CCCCCc1c(-c2cccc(Br)c2)ncn1CCc1ccccc1OC` stands 20.5%; under `CSc1nc(N)c(C#N)c(-c2ccccc2Cl)c1C#N`, 24.1%; under `O=C1CCCC(O)=C1C=NCCc1ccccc1`, 32.1%.
Under `COC(=O)c1[nH]c2cccc(C)c2c1NC(=O)CN1CCCc2ccccc21` stands 35.7%.
The same measure for `O=C(COC(=O)Cc1ccccc1F)NCCc1ccccc1`: 86% (active); for `Cc1ccc(Cl)cc1N1CCN(C(=O)c2cccc3c(=O)c(C)c(-c4ccccc4)oc23)CC1`: 80.9% (active).
Take `COc1ccc2cc(-c3[nH]ncc3CNCCn3nc(C)cc3C)ccc2c1`: the inhibition was 13%.
Under `O=C(Nc1ccncc1)Nc1ccc(F)cc1` stands 76.4% (active).
Under `Cn1c(=O)c(=O)n(C)c2cc(S(=O)(=O)NCCc3ccccc3)ccc21` stands 73.1% (active).
Under `O=[N+]([O-])c1cc(S(=O)(=O)NCCc2ccccn2)ccc1Cl` stands 39%; under `CCCCCc1c(Cc2ccccc2)ncn1CCc1ccccc1OC`, 88.8% (active); under `COc1ccc(C(=O)CN2C(=O)NC(C)(c3ccc(C)cc3)C2=O)cc1OC` (centres undefined), 10.7%.
As to `Cc1cc(=O)oc2c(C)c(OCC(=O)NCCN3CCOCC3)ccc12`, the inhibition was 2.28%.
The same measure for `O=C(CCCN=C1NS(=O)(=O)c2ccccc21)OCC(=O)c1ccc(F)c(F)c1`: 37.4%.
The same measure for `c1ccc(C2CNCc3c2ccc2ccccc32)cc1` (centres undefined): 95.2% (active); for `S=C(NCCCc1cnc[nH]1)NCCCN(Cc1ccc(Cl)c(Cl)c1)c1ccc(Br)cn1`: 59.7% (active); for `O=C1CCCN2N=C(SCC(=O)Nc3ccc(Br)cc3)SC2=N1`: 36.4%.
Under `COc1cc(OC)cc(C(=O)N[C@H](C(=O)OCC(=O)NC(C)c2ccccc2)C(C)C)c1` (some centres undefined) stands 12.6%; under `CC(Oc1ccc(Cl)cc1)C(=O)OCC(=O)Nc1ncc(Cl)cc1Cl` (centres undefined), 7.27%; under `c1ccc2c(c1)OCC(CNc1ncnc3nc[nH]c13)O2` (centres undefined), 106% (active).
For the compound `CN(C)CCCN(C(=O)c1ccc(S(=O)(=O)N2CCCCCC2)cc1)c1nc2ccc(Br)cc2s1`, the inhibition is 41.1%.
The same measure for `Oc1ccc2ccc3cccc[n+]3c2c1`: 19.6%; for `NC(Cc1ccccc1)c1csc(Nc2cc(Oc3ccccc3)ncn2)n1` (centres undefined): 65.7% (active); for `COc1ccc(Cl)cc1C(=O)NNC(=S)NC(=O)/C=C/c1ccco1`: 67.7% (active).
Under `COc1cc(OC)c(-n2cc(-c3ccc(Cl)cc3)[nH]c2=O)cc1Cl` stands 79.8% (active); under `Nc1nnn(CC(=O)N/N=C/c2ccccc2)n1`, 17.8%; under `Cc1ccc(O)c(NC(=S)NC(=O)COc2ccc(Br)cc2)c1`, 104% (active).
For `S=C(NCCc1ccccc1)N1CCn2cccc2C1c1ccncc1` (centres undefined), the inhibition is 83.2% (active).
Consider `O=C(Nc1ccc(F)cc1)Nc1nnc([C@H]2C[C@H](O)[C@@H](CO)O2)s1`, for which the inhibition is 25.5%.
Under `Nc1cccc2c1C(=O)N(Cc1nnc(-c3ccccc3Br)o1)C2=O` stands 26.5%; under `CCCCc1c(-c2ccc(Cl)cc2)ncn1CCc1ccccc1OC`, 83.4% (active); under `C[C@H](NC(=O)c1ccccc1)C(=O)OCC(=O)c1c[nH]c2ccccc12`, 79.2% (active).
The same measure for `O=C(NCCc1ccccc1)/C(=C\c1ccc([N+](=O)[O-])cc1)NC(=O)c1ccccc1`: 7.67%; for `NC(=O)C1=C[C@H](c2csc3ccccc23)C[C@H](OCc2ccc(CO)cc2)O1`: 50.8% (active); for `COc1cccc(N(CC(=O)N2CCc3ccccc3C2)S(C)(=O)=O)c1`: 15.3%.
Consider `CCCc1ccc(OCC(=O)NNC(=S)NC(=O)c2ccco2)cc1`, for which the inhibition was 71.9% (active).
For the compound `CCCCCCCCCCOC(=O)Cn1c(COc2ccc(C)cc2)[n+](C)c2ccccc21`, the inhibition was 102% (active).
Under `COc1ccc(C(=O)NC(=S)NNC(=O)c2c(-c3ccccc3)noc2C)cc1` stands 29.8%.
The same measure for `CCCCc1c(-c2ccc(Br)cc2)ncn1CCc1ccccc1OC`: 49.3% (active); for `O=C(Nc1ccc(Cl)cc1)N1CCc2[nH]c3ccccc3c2C1`: 12.4%; for `NC[C@H](Cc1ccccc1)NCCc1cc(C(F)(F)F)cc(C(F)(F)F)c1`: 12.9%.
Under `c1ccc(Nc2nc(N3CCOCC3)c3ccccc3n2)cc1` stands 93% (active); under `O=C(c1noc2c1CCCC2)N1CCc2ccccc2C1`, 5.47%.
Regarding `CCCCC(=O)NNC(=S)NC(=O)C(c1ccccc1)c1ccccc1`, the inhibition is 107% (active).
For the compound `CCCOc1ccc(-c2c(C(=O)N/N=C/c3ccco3)nnn2-c2nonc2N)cc1`, the inhibition is 13.2%.
Take `Fc1ccc(NC(=S)N2CCc3[nH]c4ccccc4c3C2)cc1`: the inhibition was 28.1%.
Under `COc1ccc(NC(=O)C(=O)NCC(c2ccco2)N2CCc3ccccc3C2)cc1` (centres undefined) stands -6.26%; under `CC(=O)Oc1ccc(Cn2c(C)c(C(=O)NCc3ccc(C#N)cc3)sc2=O)cc1`, 72.9% (active); under `Cc1ccc(NC(=O)CCN2CCc3ccccc3C2)cc1`, 78% (active).
For `CC(Oc1ccc2ccccc2c1)C(=O)NNC(=S)NC(=O)c1ccco1` (centres undefined), the inhibition is 70.9% (active).
The same measure for `COc1ccc(CC(N)c2csc(NC(=O)Cc3ccccc3)n2)cc1` (centres undefined): 23.6%; for `O=C(/C=C/[C@H]1O[C@@H](n2cnc3c(NC(=O)c4ccccc4)ncnc32)[C@H](O)[C@@H]1O)NCc1ccccc1`: -5.17%.
Under `COc1ccc2c(c1)OC(O)(C(F)(F)C(F)F)CC2=O` (centres undefined) stands 11.2%; under `O=C(N[C@H](C(=O)N1CCC[C@H]1C(=O)NCCc1ccccc1Cl)c1ccccc1)c1ccccc1`, 85.5% (active).
The same measure for `S=C(Nc1ccc(Br)cc1)NC1CCN(Cc2ccccc2)CC1`: 48.3%.
In the case of `NC(c1ccccc1)c1csc(NC(=O)Nc2cccc(C(F)(F)F)c2)n1` (centres undefined), the inhibition is 50.7% (active).
As for `Cc1ccc(S(=O)(=O)N(CC(=O)N2CCc3ccccc3C2)c2cccc(Cl)c2)cc1`, the inhibition is 29.8%.
The same measure for `CC(NC(=O)c1cc(-c2ccccc2)on1)c1ccccc1` (centres undefined): 51.1% (active); for `Cc1ccc(Sc2cc(N3CCOCC3)nc(-c3ccccc3)n2)cc1`: 7.49%; for `CC(C)(C)CC(=O)Nc1nc(C(N)Cc2ccc(C(F)(F)F)cc2)cs1` (centres undefined): 58.9% (active).
Under `Cc1ccccc1-c1nc(CS(=O)(=O)CC(=O)N2CCc3ccccc3C2)c(C)o1` stands 25.5%.
In the case of `CCCCCC(=O)NC(=S)NNC(=O)c1ccc([N+](=O)[O-])cc1`, the inhibition is 61% (active).
Turning to `O=C(O)C1C2C=CC(O2)C1C(=O)NCCc1cccc(Cl)c1` (centres undefined), the inhibition was 92.1% (active).
Under `CCC(c1nnnn1Cc1ccco1)N(CCc1ccccc1)Cc1cc2cccc(C)c2[nH]c1=O` (centres undefined) stands 20.6%; under `CCc1c(-c2ccccc2OC)ncn1CCc1ccccc1OC`, 39.8%; under `Cc1onc(-c2ccccc2)c1C(=O)NNC(=S)NC(=O)c1ccc(F)cc1`, 65.3% (active).
Under `Cc1cc2nc3c(=O)[nH]c(=O)nc-3n(C[C@H](O)[C@H](O)[C@H](O)CO)c2cc1C` stands 53.2% (active).
The same measure for `CCc1ccccc1S(=O)(=O)Cc1ccc(C(=O)NCCc2ccccc2)o1`: 77.1% (active); for `COc1ccc(C(=O)NC(=S)NNC(=O)CCc2ccccc2)cc1`: 68.4% (active).
In the case of `C#CCOc1ccc(/C=C2/C(=O)NN(c3ccccc3)C2=O)cc1OC`, the inhibition was 39%.
Under `O=C(NNC(=S)NC(=O)c1cn(-c2ccccc2)nc1-c1ccccc1)c1ccncc1` stands 79.3% (active); under `Nc1cc(OC(=O)c2ccccc2Br)nn1S(=O)(=O)c1ccccc1`, 11.7%; under `O=Cc1c(NCCc2cccc(F)c2)c2ccccc2[nH]c1=O`, 36.8%.
Under `CCOC(=O)Cc1csc(NC(=O)Nc2ccccc2)n1` stands 28.9%; under `Cc1c(CNCCc2ccccc2)c(C(=O)O)c(C)n1-c1ccccc1`, 53.7% (active).
The same measure for `O=C1C=C(c2ccc(Cl)cc2)C(=O)N1Nc1ccccc1`: 72.8% (active); for `O=C(Nc1ccccc1)Nc1nnc(COc2ccccc2F)s1`: 72.4% (active); for `COc1ccc(OC)c(C(c2nnnn2C(C)(C)C)N2CCc3ccccc3C2)c1` (centres undefined): 17.8%.
On to `CCCCCc1c(-c2ccc(OC)c(OC)c2)ncn1CCc1ccccc1OC`, for which the inhibition is 97.1% (active).
The same measure for `CN(C)CCCN(C(=O)c1ccc(S(=O)(=O)N2CCCc3ccccc32)cc1)c1nc2ccc(F)cc2s1`: 53.1% (active); for `Cc1cc(C)c2cc(C#N)c(N3CCNCC3)nc2c1`: 79.8% (active); for `Nc1c(C(=O)c2cccs2)sc2nsc(SCCN3CCCCC3)c12`: 60.8% (active).
The same measure for `CCCc1cc(C(=O)Nc2ccc(C(=O)OC)cc2)cs1`: 11%; for `CCC(C(=O)Nc1ccc(C(C)C)cc1)c1ccccc1` (centres undefined): 103% (active); for `c1ccc2c(c1)C(=NC1CCCCC1)NC2=NC1CCCCC1`: 42.2%.
Under `N#Cc1ccc(OCCCN2CCC(C(O)(c3ccccc3)c3ccccc3)CC2)c(F)c1` stands 23.9%.
